Reference: PubChem BioAssay (NCATS)
Unmarked numbers belong to inactive results. The rule behind the calls is not given here.

Tested on: HIV-1 nucleocapsid protein NCp7 (binding to TG oligonucleotide)
Test: HIV Nucleocapsid (AID 346);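 note: potency is for inhibitors that block NC binding and lower polarization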
Conditions: HIV-1 NC / fluorescein-TGTGTGTG probe, fluorescence polarization
Experimental: NCGC Assay Overview: HIV-1 nucleocapsid protein (HIV-1 NC) is a small (6.5 kDa) basic zinc-finger protein which participates in packaging of viral genomic RNA. The spacing and metal-chelating residues (3 Cys, 1 His) of the Cys-X2-Cys-X4-His-X4-Cys Zn fingers are conserved among all known retroviruses (J. Med. Chem. 1998, 41, 1371-1381). HIV-1 NC was assayed for its binding to the consensus sequence single-stranded 5'-TGTGTGTG. […] High salt was included to increase the stringency of binding and inhibitor screen. Reducing agents and zinc were present to stabilize the nucleocapsid zinc-finger protein.
NCGC Assay Protocol Summary: Buffer. Hepes pH 7.5, 250mM NaCl, 1uM ZnCl2. 0.004% polyethylene glycol 20000. TCEP (100 uM) and 2-Mercaptoethanol (5 mM), added fresh the day of the experiment. Reagents/Controls. 10 nM TG4xF only in columns 3 and 4 as negative control. 10 nM TG4xF/100 nM HIV-1 NC in columns 1, 2, 5-48. Titration of control compound NSC-13778 (from 20 mM, then 1:2) pin-transferred to column 2. Assay Steps. Two uL of reagents were dispensed to 1536-well Kalypsys black plates. The plates were centrifuged for 1 min at 1000 rpm. Compounds and controls (20 nL) were transferred via Kalypsys PinTool. The plates were incubated for 1 hr at room temperature, and then read on ViewLux (Perkin-Elmer). High-throughput CCD imager using fluorescein polarization filter set and 45 seconds exposure time.
Potency is the fitted concentration of half-maximal effect.

| Structure (SMILES) | Potency [µM] |
| --- | --- |
| Cn1cccc1C(=O)N1CCC[C@@]2(CCN(c3ccncc3)C2)C1 | > 20 |
| COCCNc1nc(-c2ccc(C(=O)N(C)C)cc2)nc2ccccc12 | > 20 |
| COC(=O)N1CCC2(CC1)CN(C(c1ccccc1)c1ccccc1)C2 | > 20 |
| COCCn1c(=O)cnc2cnc(Nc3ccccc3)nc21 | > 4 |
| CN(Cc1ccco1)c1ncnc2ccc(-c3ccccc3C(F)(F)F)cc12 | > 20 |
| COc1ccc(-n2c(=O)c(-c3ccc(F)cc3)nc3cnc(N4CCOCC4)nc32)cc1 | > 20 |
| COC(=O)N1CCC2(CCCN(Cc3ccccc3OC)C2)CC1 | > 20 |
| COc1ccc(-c2nc3cnc(OC)nc3n(C3CC3)c2=O)cc1 | > 20 |
| O=C(Nc1cccc(F)c1)N1CCC2(CCNCC2)CC1 | > 20 |
| Cc1cnc(CNc2cc(-c3ccccc3CN(C)C)ncn2)cn1 | > 20 |
| Cc1cnc(CNc2ncnc3ccc(-c4ccccc4C)cc23)cn1 | > 20 |
| CC(C)CN1CCCC2(CCN(C(=O)c3cccc(F)c3)CC2)C1 | > 20 |
| COc1cccc(Nc2ncc3ncc(=O)n(Cc4cccs4)c3n2)c1 | > 20 |
| CCNc1ncc2nc(-c3ccccc3)c(=O)n(-c3ccc(OC)cc3)c2n1 | > 20 |
| FC(F)(F)c1ccccc1-c1cncnc1-n1ccnc1 | > 20 |
| CNc1ccnc(-c2cccc(NS(C)(=O)=O)c2)n1 | > 20 |
| Cc1ccccc1-c1nccc(NCCN2CCOCC2)n1 | > 20 |
| O=C(c1cnccn1)N1CCC2(CC1)CCN(C(c1ccccc1)c1ccccc1)CC2 | > 20 |
| CS(=O)(=O)Nc1cccc(-c2nccc(-n3ccnc3)n2)c1 | > 20 |
| COc1ncc2nc(C)c(=O)n(CCC#N)c2n1 | > 20 |

| Structure (SMILES) | Potency [µM] |
| --- | --- |
| CC(C)NC(=O)N1CCC2(CC1)CCN(C(=O)c1cccn1C)CC2 | > 20 |
| CN1CCN(c2ncc3nc(-c4cccc(C#N)c4)c(=O)n(Cc4ccc(F)cc4)c3n2)CC1 | > 20 |
| CN(C)c1ncc2nc(-c3cc(F)cc(F)c3)c(=O)n(CCc3ccccc3)c2n1 | > 20 |
| CC(=O)N1CCC2(CCCN(Cc3ccccc3)C2)CC1 | > 20 |
| COc1ccc(C(=O)N2CCC[C@@]3(CCN(C(=O)NC(C)C)C3)C2)cc1 | > 20 |
| Cn1cccc1C(=O)N1CCC2(CCN(Cc3ccccc3)CC2)CC1 | > 20 |
| Cc1cnc(CNc2ncncc2-c2ccc(N(C)C)cc2)cn1 | > 20 |
| COc1cccc(Nc2ncc3nc(-c4cccs4)c(=O)n(Cc4cccs4)c3n2)c1 | > 20 |
| CN1CC[C@@]2(CCCN(C(=O)c3cc(C(F)(F)F)cc(C(F)(F)F)c3)C2)C1 | > 20 |
| Cc1cnc(CNc2ncncc2-c2ccccc2C#N)cn1 | > 20 |
| COCC(=O)N1CCC2(CC1)CCN(C(=O)Nc1cccc(C#N)c1)CC2 | > 20 |
| Clc1ccccc1-c1nc(NC2CCNCC2)c2ccccc2n1 | > 20 |
| O=c1cnc2cnc(OCc3ccccc3)nc2n1Cc1ccc(F)cc1 | > 20 |
| O=C(c1ccncc1)N1CCC[C@@]2(CCN(c3ccccn3)C2)C1 | > 20 |
| O=c1c(-c2cc(F)cc(F)c2)nc2cnc(N3CCOCC3)nc2n1C1CC1 | > 20 |
| Cc1noc(C)c1-c1cc(Nc2ccc(F)cc2)ncn1 | > 20 |
| O=c1cnc2cnc(OCc3ccccc3)nc2n1CCc1ccccc1 | > 20 |
| COc1cccc(Nc2ncc3ncc(=O)n(C[C@H]4CCCO4)c3n2)c1 | > 20 |
| COc1cccc(Cn2c(=O)c(C)nc3cnc(Oc4cccc(Cl)c4)nc32)c1 | > 20 |
| O=C(Nc1ccccc1)N1CCCC2(CCN(C(=O)c3cccc(F)c3)CC2)C1 | > 20 |
